Of roughly 7,900 targets only a part is listed; those with a hit were picked by preference. About 0.6% of all pairs of compound and target were hits.
Experiments:
Test in all cases: log2 fold change, soluble protein after heating vs DMSO (PISA); higher = thermal stabilisation; K562 cells, 10 uM, 30 min; active = over 0.2 and 3.5 SD of the protein, either way, in both replicates (recomputed)
[1] = compound: CC1=C(C=C(C=C1)NC(=O)C2=CC(=CC=C2)C(C)(C)C#N)NC3=CC4=C(C=C3)N=CN(C4=O)C
In short: (§1)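 Soluble protein was defined as the supernatant after 21,000xg for 90 min. It came from K562 cells at 2×10^6 cells/mL given 10 μM compound for 30 min, heated in aliquots for 3 min across 48°C-58°C, pooled, and extracted in PBS with 0.5% NP-40 at 4°C, and was quantified by TMTpro 16plex LC-MS/MS with equalised channel sums. Thermal stability against control samples, from duplicates, is reported as log2 fold change.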

[2] = compound: CC1=C(C=C(C=C1)NC(=O)C2=CC(=CC=C2)N(C)C)NC(=O)C3=CC=C(C=C3)O
In short: as §1

[3] = compound: CC1=CC=C(C=C1)SC2=C3C=C(SC3=CN=C2)C(=O)N
In short: as §1

[4] = compound: CC1=NC(=CC=C1)C2=C(N=C(N2)C(C)(C)C)C3=CC4=NC=CN=C4C=C3
In short: as §1

Nexturastat A = compound: CCCCN(Cc1ccc(C(=O)NO)cc1)C(=O)Nc1ccccc1 [Nexturastat A]
In short: as §1

vemurafenib = compound: CCCS(=O)(=O)Nc1ccc(F)c(C(=O)c2c[nH]c3ncc(-c4ccc(Cl)cc4)cc23)c1F [vemurafenib]
In short: as §1

[5] = compound: CCCS(=O)(=O)Nc1ccc(F)c(C(=O)c2c[nH]c3ncc(Cl)cc23)c1F
In short: as §1

[6] = compound: CCCc1cc(C)[nH]c(=O)c1CNC(=O)c1cc(-c2ccnc(N3CCN(C)CC3)c2)cc2c1cnn2C(C)C
In short: as §1

givinostat = compound: CCN(CC)Cc1ccc2cc(COC(=O)Nc3ccc(C(=O)NO)cc3)ccc2c1 [givinostat]
In short: as §1

barasertib = compound: CCN(CCCOc1ccc2c(Nc3cc(CC(=O)Nc4cccc(F)c4)[nH]n3)ncnc2c1)CCOP(=O)(O)O [barasertib]
In short: as §1

Measured: log2 fold change

KPNA1 (UniProt P52294)
Chain of UniProt P52294 (P52294 whole entry, looked up): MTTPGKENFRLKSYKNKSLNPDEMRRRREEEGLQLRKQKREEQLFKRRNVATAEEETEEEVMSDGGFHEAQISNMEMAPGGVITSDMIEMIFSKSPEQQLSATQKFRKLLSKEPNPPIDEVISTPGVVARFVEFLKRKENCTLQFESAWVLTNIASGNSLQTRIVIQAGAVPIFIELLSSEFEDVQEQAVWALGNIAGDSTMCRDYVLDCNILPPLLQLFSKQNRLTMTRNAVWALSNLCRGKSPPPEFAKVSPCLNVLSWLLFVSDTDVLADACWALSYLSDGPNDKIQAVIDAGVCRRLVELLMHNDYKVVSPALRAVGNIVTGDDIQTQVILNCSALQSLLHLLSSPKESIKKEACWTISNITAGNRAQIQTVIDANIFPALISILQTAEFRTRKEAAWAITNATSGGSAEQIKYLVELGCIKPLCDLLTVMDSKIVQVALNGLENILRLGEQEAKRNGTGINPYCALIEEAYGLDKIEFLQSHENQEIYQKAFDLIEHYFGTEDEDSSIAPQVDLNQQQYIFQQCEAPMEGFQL
inactive: [1] -0.034 | [2] -0.056 | [3] -0.021 | [4] -0.041 | Nexturastat A 0.084 | vemurafenib 0.035 | [5] 0.026 | [6] 0.034 | givinostat 0.086 | barasertib 0.012

MAP3K4 isoform 2 (UniProt Q9Y6R4)
inactive: [1] -0.012 | [2] 0.026 | [3] -0.018 | [4] -0.003 | Nexturastat A 0.008 | vemurafenib -0.033 | [5] -0.001 | [6] -0.012 | givinostat -0.015 | barasertib 0.02

MAGEA9 (UniProt P43362)
inactive: [1] -0.033 | [2] 0.05 | [3] -0.005 | [4] -0.087 | Nexturastat A 0.005 | vemurafenib -0.031 | [5] 0.072 | [6] 0.054 | givinostat 0.066 | barasertib 0.036

MAP2K3 isoform 3 (UniProt P46734)
inactive: [1] -0.071 | [2] -0.074 | [3] -0.051 | [4] -0.08 | Nexturastat A 0.103 | vemurafenib -0.031 | [5] -0.008 | [6] 0.021 | givinostat 0.002 | barasertib 0.042

MAP3K20 (UniProt Q9NYL2)
Chain of UniProt Q9NYL2 (Q9NYL2 whole entry, looked up): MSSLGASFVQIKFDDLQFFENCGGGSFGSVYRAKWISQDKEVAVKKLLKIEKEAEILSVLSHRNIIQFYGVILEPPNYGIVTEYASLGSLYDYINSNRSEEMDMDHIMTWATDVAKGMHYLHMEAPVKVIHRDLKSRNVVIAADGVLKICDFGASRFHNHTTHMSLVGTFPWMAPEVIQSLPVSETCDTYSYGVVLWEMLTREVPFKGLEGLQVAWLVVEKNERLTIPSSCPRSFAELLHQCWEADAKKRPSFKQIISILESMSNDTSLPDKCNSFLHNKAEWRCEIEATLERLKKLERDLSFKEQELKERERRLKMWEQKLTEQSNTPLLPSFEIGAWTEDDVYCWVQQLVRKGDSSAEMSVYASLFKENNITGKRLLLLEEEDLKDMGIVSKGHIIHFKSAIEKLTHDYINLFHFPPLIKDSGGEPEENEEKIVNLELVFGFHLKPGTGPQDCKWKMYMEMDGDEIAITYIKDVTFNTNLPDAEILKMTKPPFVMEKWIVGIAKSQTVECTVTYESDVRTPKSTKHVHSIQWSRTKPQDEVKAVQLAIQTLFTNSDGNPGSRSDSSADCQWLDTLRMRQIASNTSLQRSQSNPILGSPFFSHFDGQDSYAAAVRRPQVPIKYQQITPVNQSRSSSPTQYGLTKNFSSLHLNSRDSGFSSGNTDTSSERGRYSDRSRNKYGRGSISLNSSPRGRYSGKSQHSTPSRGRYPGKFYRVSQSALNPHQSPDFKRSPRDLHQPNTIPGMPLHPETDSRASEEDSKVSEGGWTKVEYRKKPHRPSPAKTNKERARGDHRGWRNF
active: [1] -0.448
inactive: [2] -0.098 | [3] -0.014 | [4] 0.03 | Nexturastat A 0.062 | vemurafenib -0.254 | [5] -0.163 | [6] 0.022 | givinostat -0.089 | barasertib -0.02

IPO9 (UniProt Q96P70)
Chain of UniProt Q96P70 (Q96P70 whole entry, looked up): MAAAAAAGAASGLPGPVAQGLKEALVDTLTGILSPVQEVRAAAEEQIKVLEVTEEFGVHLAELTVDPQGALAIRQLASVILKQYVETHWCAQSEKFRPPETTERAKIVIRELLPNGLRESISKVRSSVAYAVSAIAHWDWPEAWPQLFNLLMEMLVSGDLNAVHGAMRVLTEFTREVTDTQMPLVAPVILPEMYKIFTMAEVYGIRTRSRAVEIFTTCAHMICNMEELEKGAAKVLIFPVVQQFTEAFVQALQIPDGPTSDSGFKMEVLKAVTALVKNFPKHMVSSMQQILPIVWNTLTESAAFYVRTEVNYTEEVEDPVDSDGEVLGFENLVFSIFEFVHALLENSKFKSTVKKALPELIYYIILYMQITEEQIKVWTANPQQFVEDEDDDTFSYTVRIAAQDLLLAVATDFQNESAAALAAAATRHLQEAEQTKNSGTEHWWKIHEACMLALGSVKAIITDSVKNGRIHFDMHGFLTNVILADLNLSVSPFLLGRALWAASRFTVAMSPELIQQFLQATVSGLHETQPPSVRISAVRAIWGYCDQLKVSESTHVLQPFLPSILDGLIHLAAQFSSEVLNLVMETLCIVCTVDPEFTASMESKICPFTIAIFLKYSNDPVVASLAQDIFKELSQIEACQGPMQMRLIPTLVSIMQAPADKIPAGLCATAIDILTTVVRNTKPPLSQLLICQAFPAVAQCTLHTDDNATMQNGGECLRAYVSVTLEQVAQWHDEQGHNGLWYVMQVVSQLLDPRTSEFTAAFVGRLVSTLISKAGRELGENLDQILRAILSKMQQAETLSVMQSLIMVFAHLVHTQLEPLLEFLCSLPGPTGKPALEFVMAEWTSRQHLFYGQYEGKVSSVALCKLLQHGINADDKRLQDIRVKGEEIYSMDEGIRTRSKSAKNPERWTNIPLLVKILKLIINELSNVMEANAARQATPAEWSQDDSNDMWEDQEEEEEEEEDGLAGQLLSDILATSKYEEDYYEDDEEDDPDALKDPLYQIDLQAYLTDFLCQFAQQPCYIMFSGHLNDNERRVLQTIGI
inactive: [1] 0.029 | [2] 0.033 | [3] 0 | [4] -0.001 | Nexturastat A -0.075 | vemurafenib 0.079 | [5] 0.075 | [6] -0.022 | givinostat -0.018 | barasertib 0.025

ILK (UniProt Q13418)
inactive: [1] -0.179 | [2] -0.053 | [3] 0.025 | [4] -0.208 | Nexturastat A 0.135 | vemurafenib -0.075 | [5] -0.005 | [6] -0.031 | givinostat 0.041 | barasertib 0.019

KMT5A (UniProt Q9NQR1)
inactive: [1] 0.07

LARP4B (UniProt Q92615)
inactive: [1] 0.055 | [2] 0.032 | [3] 0.016 | [4] 0.001 | Nexturastat A 0.127 | vemurafenib 0.016 | [5] 0.022 | [6] 0.05 | givinostat 0.061 | barasertib -0.025

KHDRBS1 (UniProt Q07666)
inactive: [1] 0.086 | [2] -0.006 | [3] -0.082 | [4] 0.111 | Nexturastat A 0.077 | vemurafenib 0.075 | [5] -0.068 | [6] 0.034 | givinostat 0.005 | barasertib -0.106

LEMD2 (UniProt Q8NC56)
Chain of UniProt Q8NC56 (Q8NC56 whole entry, looked up): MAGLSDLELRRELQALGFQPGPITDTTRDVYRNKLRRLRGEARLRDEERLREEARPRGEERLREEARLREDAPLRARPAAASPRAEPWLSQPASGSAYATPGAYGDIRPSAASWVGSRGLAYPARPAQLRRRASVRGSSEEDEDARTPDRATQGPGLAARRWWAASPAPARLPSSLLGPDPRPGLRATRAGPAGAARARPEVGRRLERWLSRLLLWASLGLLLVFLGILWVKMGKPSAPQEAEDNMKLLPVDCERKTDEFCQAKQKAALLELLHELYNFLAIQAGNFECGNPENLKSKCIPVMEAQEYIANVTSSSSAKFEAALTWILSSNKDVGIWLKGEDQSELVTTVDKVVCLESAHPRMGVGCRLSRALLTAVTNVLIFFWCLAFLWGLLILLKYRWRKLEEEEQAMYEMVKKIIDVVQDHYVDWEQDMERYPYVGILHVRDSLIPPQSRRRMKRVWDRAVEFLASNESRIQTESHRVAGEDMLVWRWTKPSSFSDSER
inactive: [1] -0.068 | [2] -0.02 | [3] 0.038 | [4] 0.051 | Nexturastat A -0.002 | vemurafenib -0.001 | [5] 0.045 | [6] 0.002 | givinostat -0.022 | barasertib 0.017

KSR1 (UniProt Q8IVT5)
inactive: [1] 0.231 | [2] -0.007 | [3] 0.112 | [4] -0.028 | Nexturastat A 0.001 | vemurafenib 0.046 | [5] 0.218 | [6] -0.132 | givinostat 0.106 | barasertib 0.013

MAP4 (UniProt E7EVA0)
inactive: [1] 0 | [2] 0.008 | [3] -0.03 | [4] -0.061 | Nexturastat A 0.161 | vemurafenib -0.046 | [5] -0.002 | [6] 0.024 | givinostat 0.091 | barasertib 0.061

MIF (UniProt P14174)
inactive: [1] 0.056 | [2] -0.014 | [3] 0.056 | [4] 0.098 | Nexturastat A -0.29 | vemurafenib -0.009 | [5] -0.047 | [6] -0.076 | givinostat -0.113 | barasertib -0.009

LONP2 (UniProt Q86WA8)
Chain of UniProt Q86WA8 (Q86WA8 whole entry, looked up): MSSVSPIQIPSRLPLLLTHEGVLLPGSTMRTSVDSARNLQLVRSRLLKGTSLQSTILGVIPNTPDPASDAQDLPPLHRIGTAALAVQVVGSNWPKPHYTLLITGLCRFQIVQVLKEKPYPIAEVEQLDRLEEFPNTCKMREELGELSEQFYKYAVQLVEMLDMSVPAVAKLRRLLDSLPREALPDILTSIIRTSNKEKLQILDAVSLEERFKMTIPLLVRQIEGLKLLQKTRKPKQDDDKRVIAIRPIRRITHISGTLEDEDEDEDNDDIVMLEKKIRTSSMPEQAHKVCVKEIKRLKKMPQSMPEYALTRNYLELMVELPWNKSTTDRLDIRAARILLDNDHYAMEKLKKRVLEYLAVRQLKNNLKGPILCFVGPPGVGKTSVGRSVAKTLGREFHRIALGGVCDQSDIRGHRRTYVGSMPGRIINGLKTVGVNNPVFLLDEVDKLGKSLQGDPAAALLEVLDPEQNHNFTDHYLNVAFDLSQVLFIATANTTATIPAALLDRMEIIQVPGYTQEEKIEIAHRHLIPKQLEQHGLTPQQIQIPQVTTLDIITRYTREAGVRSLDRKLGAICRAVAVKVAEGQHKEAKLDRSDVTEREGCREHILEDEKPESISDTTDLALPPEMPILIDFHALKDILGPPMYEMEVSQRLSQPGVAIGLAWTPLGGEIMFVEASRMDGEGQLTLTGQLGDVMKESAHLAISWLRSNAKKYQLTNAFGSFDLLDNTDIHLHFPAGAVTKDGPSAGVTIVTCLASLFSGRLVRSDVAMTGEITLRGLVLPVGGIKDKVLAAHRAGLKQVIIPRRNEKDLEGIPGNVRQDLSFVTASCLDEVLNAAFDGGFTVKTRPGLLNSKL
inactive: [1] 0.173 | [2] -0.119 | [3] 0.08 | [4] 0.009 | Nexturastat A -0.083 | vemurafenib 0.128 | [5] -0.137 | [6] 0.013 | givinostat -0.05 | barasertib -0.056

KIF3A (UniProt Q9Y496)
inactive: [1] -0.041 | [2] -0.013 | [3] -0.076 | [4] 0 | Nexturastat A 0.029 | vemurafenib -0.002 | [5] 0.062 | [6] 0.045 | givinostat 0.074 | barasertib -0.041

ILF2 (UniProt Q12905)
inactive: [1] 0.036 | [2] -0.032 | [3] -0.031 | [4] -0.041 | Nexturastat A 0.084 | vemurafenib 0.028 | [5] -0.042 | [6] 0.032 | givinostat -0.02 | barasertib -0.119

MIER1 isoform 12 (UniProt Q8N108)
Chain of UniProt Q8N108 (Q8N108 whole entry, looked up): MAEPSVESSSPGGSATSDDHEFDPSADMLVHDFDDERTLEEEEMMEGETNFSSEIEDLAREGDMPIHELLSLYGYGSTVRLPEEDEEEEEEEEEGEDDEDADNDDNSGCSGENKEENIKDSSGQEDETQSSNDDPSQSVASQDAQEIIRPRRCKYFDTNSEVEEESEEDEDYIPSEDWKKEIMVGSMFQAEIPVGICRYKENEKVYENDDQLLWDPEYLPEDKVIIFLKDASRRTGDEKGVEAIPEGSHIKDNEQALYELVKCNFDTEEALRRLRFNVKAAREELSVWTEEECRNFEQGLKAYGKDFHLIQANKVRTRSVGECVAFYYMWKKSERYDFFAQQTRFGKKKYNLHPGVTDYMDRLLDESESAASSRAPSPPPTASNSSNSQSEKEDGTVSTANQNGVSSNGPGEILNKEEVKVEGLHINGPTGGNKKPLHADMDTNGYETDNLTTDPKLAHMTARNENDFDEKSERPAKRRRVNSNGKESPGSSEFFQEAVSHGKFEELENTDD
inactive: [1] 0.003 | [2] 0.016 | [3] 0.002 | [4] 0.012 | vemurafenib -0.006 | [5] 0.008 | [6] -0.013 | barasertib 0.01
active: Nexturastat A 0.306 | givinostat 0.31

JMJD6 isoform 3 (UniProt Q6NYC1)
inactive: [1] 0.055 | [2] -0.085 | [3] 0.092 | [4] 0.024 | Nexturastat A -0.147 | vemurafenib 0.002 | [5] 0.049 | [6] 0.071 | givinostat -0.095 | barasertib -0.007

IPO13 (UniProt O94829)
inactive: [1] 0.068 | [2] -0.013 | [3] -0.008 | [4] -0.027 | Nexturastat A -0.03 | vemurafenib -0.01 | [5] 0.047 | [6] 0.009 | givinostat -0.011 | barasertib 0.044

MICOS13 (UniProt Q5XKP0)
inactive: [1] 0.041 | [2] -0.06 | [3] 0.056 | [4] 0.065 | Nexturastat A -0.065 | vemurafenib 0.018 | [5] 0.077 | [6] -0.069 | givinostat 0.027 | barasertib 0.034

KTN1 (UniProt Q86UP2)
inactive: [1] -0.071 | [2] -0.051 | [3] 0.014 | [4] -0.002 | Nexturastat A 0.141 | vemurafenib 0.012 | [5] 0.027 | [6] 0.034 | givinostat 0.022 | barasertib 0.033

LTN1 isoform 3 (UniProt O94822)
inactive: [1] -0.013 | [2] -0.031 | [3] -0.008 | [4] -0.006 | Nexturastat A 0.104 | vemurafenib 0.039 | [5] 0.058 | [6] 0.017 | givinostat 0.065 | barasertib 0.042

LUZP1 (UniProt Q86V48)
inactive: [1] -0.128 | [2] 0.136 | [3] -0.005 | [4] -0.182 | Nexturastat A 0.184 | vemurafenib 0.05 | [5] -0.091 | [6] -0.029 | givinostat 0.031 | barasertib -0.062

L2HGDH (UniProt Q9H9P8)
Chain of UniProt Q9H9P8 (Q9H9P8 whole entry, looked up): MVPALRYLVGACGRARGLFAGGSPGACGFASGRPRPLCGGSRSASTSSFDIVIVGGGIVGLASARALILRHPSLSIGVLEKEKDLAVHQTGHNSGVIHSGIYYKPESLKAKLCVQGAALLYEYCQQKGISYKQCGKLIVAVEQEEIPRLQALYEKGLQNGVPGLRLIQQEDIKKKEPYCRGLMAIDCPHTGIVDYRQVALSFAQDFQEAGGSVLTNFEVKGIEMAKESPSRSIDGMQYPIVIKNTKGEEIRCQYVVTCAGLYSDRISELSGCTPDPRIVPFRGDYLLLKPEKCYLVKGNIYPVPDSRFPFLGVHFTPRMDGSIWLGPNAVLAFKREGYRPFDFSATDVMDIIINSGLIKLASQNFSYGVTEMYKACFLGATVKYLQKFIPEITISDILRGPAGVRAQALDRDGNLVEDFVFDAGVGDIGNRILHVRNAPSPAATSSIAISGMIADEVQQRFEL
inactive: [1] 0.03 | [2] 0.009 | [3] 0.021 | [4] -0.046 | Nexturastat A -0.102 | vemurafenib 0.015 | [5] -0.042 | [6] -0.081 | givinostat -0.016 | barasertib 0.011

ITPRIP (UniProt Q8IWB1)
inactive: [1] -0.044 | [2] 0.007 | [3] -0.01 | [4] 0.081 | Nexturastat A 0.005 | vemurafenib 0.02 | [5] 0.061 | [6] -0.099 | givinostat 0.007 | barasertib 0.023

IMMP1L (UniProt Q96LU5)
inactive: [1] 0.003 | [2] 0.067 | [3] 0.008 | [4] -0.029 | Nexturastat A -0.085 | vemurafenib -0.055 | [5] -0.031 | [6] 0.273 | givinostat -0.048 | barasertib -0.024

KDELR2 (UniProt P33947)
Chain of UniProt P33947 (P33947 whole entry, looked up): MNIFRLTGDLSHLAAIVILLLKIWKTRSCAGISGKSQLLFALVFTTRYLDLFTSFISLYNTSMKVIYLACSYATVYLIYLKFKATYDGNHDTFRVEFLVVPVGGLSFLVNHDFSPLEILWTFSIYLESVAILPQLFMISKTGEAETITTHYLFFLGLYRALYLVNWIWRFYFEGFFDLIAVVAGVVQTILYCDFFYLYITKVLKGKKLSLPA
inactive: [1] 0.058 | [2] 0.099 | [3] 0.064 | [4] -0.094 | Nexturastat A -0.13 | vemurafenib -0.079 | [5] -0.054 | [6] -0.128 | givinostat -0.064 | barasertib 0.036

LMNB2 (UniProt Q03252)
inactive: [1] -0.022 | [2] 0.015 | [3] -0.025 | [4] 0.063 | Nexturastat A -0.04 | vemurafenib 0.019 | [5] 0.045 | [6] -0.014 | givinostat 0.047 | barasertib 0.039

IMMT isoform 2 (UniProt Q16891)
inactive: [1] 0.053 | [2] 0.074 | [3] -0.05 | [4] 0.002 | Nexturastat A -0.155 | vemurafenib -0.006 | [5] 0.018 | [6] 0.325 | givinostat 0.045 | barasertib 0.081
